PubChem BioAssay (Tox21)
“And” between values parts separate entries of the source, which are not always exact repeats. Equal entries are not always repeated. Results filed as inconclusive are left out. Entries that show only a call come without a potency. The source made the active and inactive calls. Unless noted, the call rests on the fitted dose curve.

Tests used:
[1] = Nuclear factor erythroid 2-related factor 2/antioxidant responsive element (Nrf2/ARE) small molecule agonists: qHTS cell viability counter screen in human keratinocytes (AID 1919968; active means well fitted curve in the direction sought with a large enough effect in the repeat runs; an effect the other way counts as inactive or inconclusive; further: nearly all actives have a fitted effect of over 55% in size)
How it was run: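 Cells of the KeratinoSens line were plated at 1,500 per well and left for 5 h before compound transfer from DMSO stocks. After a 23 h incubation (37 C, 5% CO2), CellTiter-Fluor was added. Signal was taken as fluorescence intensity 1 h later.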

[2] = Nuclear factor erythroid 2-related factor 2/antioxidant responsive element (Nrf2/ARE) small molecule agonists: luciferase reporter gene qHTS assay in human keratinocytes (AID 1919969); further: nearly all actives have a fitted effect of over 35% in size; further: potency means the concentration at half of the fitted maximal effect
[3] = molecular target: Gonadotropin-releasing hormone receptor (Homo sapiens) (UniProt P30968); experiment: Human gonadotropin-releasing hormone receptor (GnRHR) small molecule agonists, calcium flux assay in GnRHR-HEK293 cells (AID 1920063); further: nearly all actives have a fitted effect of over 35% in size
Chain of Gonadotropin-releasing hormone receptor (Homo sapiens) (P30968 whole entry, looked up): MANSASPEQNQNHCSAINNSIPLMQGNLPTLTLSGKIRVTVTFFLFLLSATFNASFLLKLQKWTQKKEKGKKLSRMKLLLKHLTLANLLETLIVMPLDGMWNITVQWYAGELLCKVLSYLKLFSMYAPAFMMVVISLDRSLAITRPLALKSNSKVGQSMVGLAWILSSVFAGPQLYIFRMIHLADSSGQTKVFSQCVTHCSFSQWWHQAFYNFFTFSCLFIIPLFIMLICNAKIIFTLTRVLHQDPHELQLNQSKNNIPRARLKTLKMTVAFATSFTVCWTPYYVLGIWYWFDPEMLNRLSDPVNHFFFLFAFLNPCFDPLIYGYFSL
How it was run: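 Compounds dissolved in DMSO are pin-transferred onto dye-loaded GnRHR-HEK293 cells, which were seeded 18 h before at 37 C/5% CO2. Calcium signal is read as fluorescence intensity at 1 s intervals for 3 min.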

[4] = molecular target: KiSS-1 receptor (Homo sapiens) (UniProt Q969F8); experiment: Human kisspeptin (KISS1R) small molecule agonists, calcium flux assay in KISS1R-HEK293 cells (AID 1920064; active means well fitted curve in the direction sought with a large enough effect in the repeat runs; an effect the other way counts as inactive or inconclusive)
Chain of KiSS-1 receptor (Homo sapiens) (Q969F8 whole entry, looked up): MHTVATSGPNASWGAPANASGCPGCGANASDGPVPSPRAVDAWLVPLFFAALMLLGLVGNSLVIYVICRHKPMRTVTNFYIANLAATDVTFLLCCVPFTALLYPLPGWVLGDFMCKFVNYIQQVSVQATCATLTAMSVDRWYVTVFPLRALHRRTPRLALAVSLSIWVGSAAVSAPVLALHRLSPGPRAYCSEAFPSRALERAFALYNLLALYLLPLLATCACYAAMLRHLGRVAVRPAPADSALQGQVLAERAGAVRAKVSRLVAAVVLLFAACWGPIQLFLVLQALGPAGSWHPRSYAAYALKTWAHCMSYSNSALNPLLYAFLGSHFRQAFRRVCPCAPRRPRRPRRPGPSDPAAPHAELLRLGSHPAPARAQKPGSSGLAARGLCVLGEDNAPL
How it was run: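 Cell line: HEK293, stable human KISS1R. Dye loading 1 h at 37 C after 18 h culture. Read: kinetic fluorescence, 480/540 nm, 3 min at 1 s intervals.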

[5] = G protein-coupled receptor (GPCR) small molecule agonists, calcium flux assay: HEK293 wild type cell line counter screen (AID 1920065)
How it was run: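 Tox21 10K compounds, 15 concentrations each in triplicate, pin-transferred in DMSO onto dye-loaded cells; kinetic read at 480/540 nm for 3 min, 1 s intervals.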

[6] = p53 small molecule agonists, cell-based qHTS assay with human liver microsomes (AID 1963577)
How it was run: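 p53RE-bla cells, 4,000/well, compound added after 5 h, with human liver microsomes 0.5 mg/mL and NADPH 0.5 mg/mL final; 16 h at 37 C, then LiveBLAzer 2 h RT, fluorescence.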

[7] = p53 small molecule agonists, cell-based qHTS assay with rat liver microsomes (AID 1963578)
How it was run: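 p53RE-bla cells, 4,000/well, pre-incubated 5 h, then given compounds plus rat liver microsomes (0.5 mg/mL final) and NADPH (0.5 mg/mL final). Incubation 16 h at 37 C; beta-lactamase reporter read by LiveBLAzer fluorescence after 2 h at room temperature.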

[8] = p53 small molecule agonists, cell-based qHTS assay: qHTS cell viability counter screen (AID 1963581); further: nearly all actives have a fitted effect of over 45% in size
How it was run: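 ATP content measured by luminescence in HCT-116 p53RE-bla cells treated 16 h at 37 C, same wells as the reporter screen.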

[9] = p53 small molecule agonists, cell-based qHTS assay (AID 1963582; active means well fitted activation curve with a large enough effect in the signal ratio in the repeat runs, not every such curve was filed as active; the % refers to the signal ratio)
How it was run: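 16 h compound exposure (37 C) of p53 response element–bla cells, preceded by 5 h recovery at 37 C/5% CO2; read-out via LiveBLAzer B/G FRET substrate, 2 h RT, fluorescence intensity.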

[10] = molecular target: 5-hydroxytryptamine receptor 2A (Homo sapiens) (UniProt P28223); experiment: 5-hydroxytryptamine receptor 2A (HTR2A) small molecule antagonists, cell-based qHTS assay (AID 1963586); further: nearly all actives have a fitted effect of over 45% in size
Chain of 5-hydroxytryptamine receptor 2A (Homo sapiens) (P28223 whole entry, looked up): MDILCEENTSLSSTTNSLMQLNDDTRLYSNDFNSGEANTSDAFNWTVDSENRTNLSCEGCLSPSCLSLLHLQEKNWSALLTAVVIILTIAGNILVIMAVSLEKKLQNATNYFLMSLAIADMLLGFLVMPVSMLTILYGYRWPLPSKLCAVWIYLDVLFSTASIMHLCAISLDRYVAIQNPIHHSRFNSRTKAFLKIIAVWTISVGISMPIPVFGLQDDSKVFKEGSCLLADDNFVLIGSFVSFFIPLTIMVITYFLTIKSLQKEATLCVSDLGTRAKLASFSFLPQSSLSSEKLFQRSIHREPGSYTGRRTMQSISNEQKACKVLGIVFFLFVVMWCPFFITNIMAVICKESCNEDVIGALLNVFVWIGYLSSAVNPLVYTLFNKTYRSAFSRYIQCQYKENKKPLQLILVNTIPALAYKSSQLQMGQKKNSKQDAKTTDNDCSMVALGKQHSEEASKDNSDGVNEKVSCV
How it was run: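 CHO cells stably expressing human HTR2A were plated for 18 h at 37 C, then loaded with calcium dye for 1 h. Compounds were preincubated 5 min at room temperature before DOI (4 nM solution) was added. Kinetic fluorescence was read for 3 min.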

[11] = molecular target: 5-hydroxytryptamine receptor 2A (Homo sapiens) (UniProt P28223); experiment: 5-hydroxytryptamine receptor 2A (HTR2A) small molecule agonists, cell-based qHTS assay (AID 1963587); further: nearly all actives have a fitted effect of over 30% in size
How it was run: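 HTR2A-CHO cells, plated 18 h at 37 C/5% CO2, dye-loaded 1 h at 37 C; compounds in DMSO added by pin tool (agonist mode). Intracellular calcium flux read as kinetic fluorescence on FDSS over 2 min at 1 s intervals.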

[12] = molecular target: Muscarinic acetylcholine receptor M1 (Homo sapiens) (UniProt P11229); experiment: Cholinergic receptor muscarinic 1 (CHRM1) small molecule antagonists, cell-based qHTS assay (AID 1963588); further: nearly all actives have a fitted effect of over 40% in size; further: potency means the concentration at half of the fitted maximal effect
Chain of Muscarinic acetylcholine receptor M1 (Homo sapiens) (P11229 whole entry, looked up): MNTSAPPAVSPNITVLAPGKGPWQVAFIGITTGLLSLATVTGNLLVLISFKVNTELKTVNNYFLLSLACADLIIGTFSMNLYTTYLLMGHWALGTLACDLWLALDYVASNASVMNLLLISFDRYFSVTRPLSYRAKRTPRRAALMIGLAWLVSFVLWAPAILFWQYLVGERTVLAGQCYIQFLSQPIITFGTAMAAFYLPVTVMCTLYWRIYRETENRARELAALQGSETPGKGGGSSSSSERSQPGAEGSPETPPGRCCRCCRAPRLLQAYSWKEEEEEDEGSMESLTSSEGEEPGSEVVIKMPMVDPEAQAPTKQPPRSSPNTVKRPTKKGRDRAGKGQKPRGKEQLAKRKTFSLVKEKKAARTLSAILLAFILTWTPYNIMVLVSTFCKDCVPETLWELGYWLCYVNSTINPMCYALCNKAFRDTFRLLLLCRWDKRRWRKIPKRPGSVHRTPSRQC
How it was run: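 Compounds were tested at 15 concentrations in three independent runs. Dye-loaded CHRM1-CHO cells were exposed 5 min at room temperature before stimulation by acetylcholine added at 50nM. Intracellular calcium was read kinetically on FDSS for 3 min.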

[13] = molecular target: Muscarinic acetylcholine receptor M1 (Homo sapiens) (UniProt P11229); experiment: Cholinergic receptor muscarinic 1 (CHRM1) small molecule agonists, cell-based qHTS assay (AID 1963589); further: nearly all actives have a fitted effect of over 35% in size
How it was run: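 Homogeneous fluorescence calcium flux, agonist mode. Human M1-expressing CHO cells; compound dosed at 15 concentrations, three independent runs; signal sampled every 1 sec.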

[14] = cAMP Responsive Elements (CRE) small molecule agonists, cell-based qHTS assay (AID 1963590)
How it was run: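 HEK 293T cells stably bearing CRE-bla were plated at 2,000 cells per well and rested 18 h. Compounds, positive controls or DMSO were added for 3 h at 37 C. LiveBLAzer B/G substrate was then loaded for 2 h at room temperature.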

[15] = cAMP Responsive Elements (CRE) small molecule antagonists, cell-based qHTS assay (AID 1963591; active means well fitted inhibition curve with a large enough effect in the signal ratio in the repeat runs, not every such curve was filed as active; the % refers to the signal ratio)
How it was run: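 First, CRE-bla HEK293T cells settled 18 h at 37 C. Next, compound and 0.25 uM final NKH477 were applied for 3 h. Last, LiveBLAzer B/G substrate was loaded for 2 h at room temperature.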

[16] = molecular target: Beta-2 adrenergic receptor (Homo sapiens) (UniProt P07550); experiment: Adrenergic beta2 receptor (ADRB2) small molecule antagonists, cell-based qHTS assay (AID 1963592); further: series mostly up to about 92 µM; nearly all actives have a fitted effect of over 50% in size
Chain of Beta-2 adrenergic receptor (Homo sapiens) (P07550 whole entry, looked up): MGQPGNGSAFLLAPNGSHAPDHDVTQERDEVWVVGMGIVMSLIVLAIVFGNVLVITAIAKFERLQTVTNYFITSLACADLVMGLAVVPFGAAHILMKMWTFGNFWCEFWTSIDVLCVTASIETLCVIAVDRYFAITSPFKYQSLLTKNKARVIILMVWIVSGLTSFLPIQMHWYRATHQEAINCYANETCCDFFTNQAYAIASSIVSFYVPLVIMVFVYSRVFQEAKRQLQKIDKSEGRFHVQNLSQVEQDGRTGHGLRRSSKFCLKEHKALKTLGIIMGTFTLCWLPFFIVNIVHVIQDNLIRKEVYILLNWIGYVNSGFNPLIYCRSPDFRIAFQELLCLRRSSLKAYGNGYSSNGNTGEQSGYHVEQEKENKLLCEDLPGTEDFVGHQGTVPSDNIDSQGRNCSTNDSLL
How it was run: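 Assay format: CHO-ADRB2 cells, 18-20hr seeding at 37C/5% CO2, then compound plus 1nM isoproterenol agonist mix for 0.5hr RT. Homogeneous time-resolved fluorescence cAMP detection after 1hr, expressed as 665/615 nm ratio.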

[17] = p53 small molecule agonists, cell-based qHTS assay with rat liver microsomes: qHTS cell viability counter screen (AID 1963580); further: nearly all actives have a fitted effect of over 45% in size
How it was run: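 Counter screen for cytotoxicity under metabolic activation: rat liver microsomes and NADPH, 0.5 mg/mL final each, added with compounds to p53RE-bla HCT-116 cells; 16 h at 37 C, then ATP luminescence read.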

[18] = molecular target: D(2) dopamine receptor (Homo sapiens) (UniProt P14416); experiment: Dopamine D2 receptor (DRD2) small molecule antagonists, cell-based qHTS assay (AID 1963595; active means well fitted inhibition curve with a large enough effect in the signal ratio in the repeat runs, with a control signal flat; the % refers to the signal ratio)
Chain of D(2) dopamine receptor (Homo sapiens) (P14416 whole entry, looked up): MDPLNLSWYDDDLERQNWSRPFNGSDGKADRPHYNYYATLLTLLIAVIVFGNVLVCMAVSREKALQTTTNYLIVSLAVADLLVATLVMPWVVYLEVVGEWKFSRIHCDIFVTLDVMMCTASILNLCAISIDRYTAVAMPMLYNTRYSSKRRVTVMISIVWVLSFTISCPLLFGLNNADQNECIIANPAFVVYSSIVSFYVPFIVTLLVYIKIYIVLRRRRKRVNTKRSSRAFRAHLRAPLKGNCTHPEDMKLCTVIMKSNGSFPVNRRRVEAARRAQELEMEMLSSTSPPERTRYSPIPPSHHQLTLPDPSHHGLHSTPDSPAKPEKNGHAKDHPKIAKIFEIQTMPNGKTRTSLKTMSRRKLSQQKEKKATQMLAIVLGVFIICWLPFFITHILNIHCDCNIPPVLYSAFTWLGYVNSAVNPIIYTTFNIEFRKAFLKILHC
How it was run: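 Antagonism was scored as restored cAMP in HEK293-DRD2 cells. These cells were stimulated with 200 nM NKH477 and 12 nM quinpirole for 30 min at room temperature, in the presence of 0.1 mM Ro20-1724.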

[19] = molecular target: D(2) dopamine receptor (Homo sapiens) (UniProt P14416); experiment: Dopamine D2 receptor (DRD2) small molecule agonists, cell-based qHTS assay (AID 1963594); further: nearly all actives have a fitted effect of over 35% in size
How it was run: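 HEK293 cells stably expressing DRD2 were cultured 24 h at 37 C, then given Ro20-1724 (0.1 mM final) and compounds for 10 min at room temperature. NKH477 (200nM) was then added for 30 min. cAMP was read by HTRF.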

[20] = molecular target: Beta-2 adrenergic receptor (Homo sapiens) (UniProt P07550); experiment: Adrenergic beta2 receptor (ADRB2) small molecule agonists, cell-based qHTS assay (AID 1963593);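 further: CHO cells stably overexpressing human ADRB2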
How it was run: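 CHO cells stably over-expressing ADRB2 were plated overnight at 37C, then dosed with compounds plus a stimulation mix containing 100uM IBMX and 25uM Ro-20-1724 for 0.5hr at room temperature. cAMP was measured by HTRF competition, 1hr.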

| SMILES | Potency [1] | Potency [2] | Potency [3] | Potency [4] | Potency [5] | Potency [6] | Potency [7] | Potency [8] | Potency [9] | Potency [10] | Potency [11] | Potency [12] | Potency [13] | Potency [14] | Potency [15] | Potency [16] | Potency [17] | Potency [18] | Potency [19] | Potency [20] |
| --- | --- | --- | --- | --- | --- | --- | --- | --- | --- | --- | --- | --- | --- | --- | --- | --- | --- | --- | --- | --- |
| NCC1CCCC(CN)C1 (stereo not drawn) | inactive | inactive | inactive | inactive | inactive | inactive | inactive | inactive | inactive | inactive | inactive | 18.8 µM (active) | inactive | inactive | inactive | inactive | – | – | – | – |
| Clc1nc2ccccc2s1 | inactive | inactive | inactive | inactive | inactive | inactive | – | inactive | inactive | inactive | inactive | inactive | inactive | inactive | inactive | inactive | inactive | inactive | – | – |
| Cc1cc(N)no1 | inactive | inactive | inactive | inactive | inactive | inactive | – | inactive | – | inactive | inactive | inactive | inactive | inactive | inactive | inactive | inactive | inactive | inactive | – |
| CC(CN1c2ccccc2Sc2ccccc21)N(C)C (stereo not drawn) | inactive | inactive | inactive | inactive | inactive | inactive | – | – | inactive | – | – | – | – | inactive | inactive | – | inactive | inactive | inactive | – |
| CCCCCCCCSCCO | inactive | inactive | inactive | inactive | inactive | inactive | – | inactive | inactive | inactive | – | inactive | inactive | inactive | inactive | inactive | inactive | inactive | inactive | – |
| C=CCn1cc[n+](C)c1 | inactive | inactive | inactive | inactive | inactive | inactive | – | inactive | inactive | inactive | inactive | inactive | inactive | inactive | – | inactive | inactive | inactive | inactive | inactive |
| C[C@@H]1CCC[C@H](C)N1 | inactive | inactive | inactive | inactive | inactive | inactive | – | inactive | – | inactive | inactive | inactive | inactive | inactive | – | inactive | inactive | inactive | inactive | – |
| CCN(CC)CCN | inactive | inactive | inactive | inactive | inactive | inactive | – | – | inactive | inactive | – | inactive | inactive | inactive | inactive | – | inactive | inactive | inactive | inactive |
| OCCN1CCN(CCCN2c3ccccc3C=Cc3ccccc32)CC1 | inactive | inactive | inactive | inactive | inactive | inactive | – | inactive | inactive | – | inactive | inactive | inactive | inactive | inactive | inactive | inactive | – | inactive | inactive |
| C=C(CC)C(=O)c1ccc(OCC(=O)O)c(Cl)c1Cl | inactive | 24.2 µM (active) and 29.8 µM (active) | inactive | inactive | inactive | inactive | – | inactive | – | – | – | – | – | – | – | inactive | inactive | inactive | inactive | inactive |
| CCn1c2ccccc2c2ccccc21 | inactive | inactive | inactive | inactive | inactive | inactive | – | inactive | inactive | inactive | – | inactive | – | inactive | inactive | inactive | inactive | inactive | inactive | – |
| CC(=O)CC(N)=O | inactive | inactive | inactive | inactive | inactive | inactive | – | inactive | inactive | inactive | – | inactive | inactive | inactive | inactive | inactive | inactive | inactive | inactive | inactive |
| CCC(C)NC(N)=O (stereo not drawn) | inactive | inactive | inactive | inactive | inactive | inactive | – | inactive | inactive | inactive | – | inactive | inactive | inactive | inactive | inactive | inactive | inactive | inactive | inactive |
| O=Cc1ccc([N+](=O)[O-])cc1 | inactive | inactive | inactive | inactive | inactive | inactive | – | inactive | inactive | inactive | inactive | inactive | inactive | inactive | inactive | inactive | inactive | inactive | – | – |
| CCOC(=S)SSC(=S)OCC | inactive | 68.6 µM (active) | inactive | inactive | inactive | inactive | – | – | inactive | inactive | inactive | inactive | inactive | inactive | inactive | inactive | inactive | inactive | inactive | inactive |
| COc1cc(C(=O)N2CCOCC2)cc(OC)c1OC | inactive | inactive | inactive | inactive | inactive | inactive | – | inactive | inactive | inactive | inactive | inactive | inactive | – | inactive | inactive | inactive | inactive | inactive | inactive |
